Here are results for one sequence from publication PMC7862700, “An all-to-all approach to the identification of sequence-specific readers for epigenetic DNA modifications on cytosine”.

Common to all, as to assay: DAPPL (digital affinity profiling via proximity ligation, sequencing); 10 mM Tris-HCl pH 7.5, 50 mM NaCl, 1 mM DTT, 4% glycerol, room temperature, 30 min; GST-TFs on glutathione beads, 16-mer random dsDNA library, 0.1% formaldehyde crosslink after washing; high values mean tight binding
Conditions in all cases: protein: recombinant; tags: N-terminal GST; dsDNA, one strand shown

One test deals with T1, FLI1 (Homo sapiens, UniProt Q01543 1-452).
T1 sequence: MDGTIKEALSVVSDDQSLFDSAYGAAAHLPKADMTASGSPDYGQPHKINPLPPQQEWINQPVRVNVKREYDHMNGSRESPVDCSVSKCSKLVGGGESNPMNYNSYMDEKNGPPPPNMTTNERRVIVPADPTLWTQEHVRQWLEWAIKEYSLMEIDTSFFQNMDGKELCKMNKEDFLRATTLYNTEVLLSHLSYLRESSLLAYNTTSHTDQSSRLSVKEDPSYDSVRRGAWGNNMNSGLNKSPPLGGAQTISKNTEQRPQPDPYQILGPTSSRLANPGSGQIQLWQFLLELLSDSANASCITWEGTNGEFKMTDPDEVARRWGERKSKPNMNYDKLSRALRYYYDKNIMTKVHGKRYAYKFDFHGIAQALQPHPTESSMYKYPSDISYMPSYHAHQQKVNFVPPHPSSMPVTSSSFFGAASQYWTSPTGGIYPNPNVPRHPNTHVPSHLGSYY
An outline of the steps:
(§1)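 Each value of binding signal is a hexamer's read frequency for a factor divided by the same hexamer's frequency in the tag-only sample. Barcoded, bead-captured GST fusions of human transcription factors made in yeast were pooled with that sample and incubated with 200 nmole of a random double-stranded 16-mer DNA library in Tris/NaCl/DTT/glycerol buffer at room temperature for 30 min. Washing, 0.1% formaldehyde crosslinking, proximity ligation, PCR and Illumina NextSeq500 sequencing followed.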

Another test has as its target T2, ELK1 (Homo sapiens, UniProt P19419 1-428).
T2 sequence: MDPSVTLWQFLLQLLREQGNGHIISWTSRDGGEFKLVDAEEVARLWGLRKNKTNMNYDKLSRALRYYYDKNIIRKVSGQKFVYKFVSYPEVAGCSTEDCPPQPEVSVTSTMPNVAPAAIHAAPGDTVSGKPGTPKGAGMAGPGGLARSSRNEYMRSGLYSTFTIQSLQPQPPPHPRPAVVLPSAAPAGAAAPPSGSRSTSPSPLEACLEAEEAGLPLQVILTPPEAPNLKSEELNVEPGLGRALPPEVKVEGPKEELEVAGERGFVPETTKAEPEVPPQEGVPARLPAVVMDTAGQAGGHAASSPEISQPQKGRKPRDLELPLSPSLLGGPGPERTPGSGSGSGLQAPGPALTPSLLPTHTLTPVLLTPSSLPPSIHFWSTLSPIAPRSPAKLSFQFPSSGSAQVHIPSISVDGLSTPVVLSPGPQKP
An outline of the steps:
as §1

The next test addresses T3, GABPA (Homo sapiens, UniProt Q06546 1-454).
T3 sequence: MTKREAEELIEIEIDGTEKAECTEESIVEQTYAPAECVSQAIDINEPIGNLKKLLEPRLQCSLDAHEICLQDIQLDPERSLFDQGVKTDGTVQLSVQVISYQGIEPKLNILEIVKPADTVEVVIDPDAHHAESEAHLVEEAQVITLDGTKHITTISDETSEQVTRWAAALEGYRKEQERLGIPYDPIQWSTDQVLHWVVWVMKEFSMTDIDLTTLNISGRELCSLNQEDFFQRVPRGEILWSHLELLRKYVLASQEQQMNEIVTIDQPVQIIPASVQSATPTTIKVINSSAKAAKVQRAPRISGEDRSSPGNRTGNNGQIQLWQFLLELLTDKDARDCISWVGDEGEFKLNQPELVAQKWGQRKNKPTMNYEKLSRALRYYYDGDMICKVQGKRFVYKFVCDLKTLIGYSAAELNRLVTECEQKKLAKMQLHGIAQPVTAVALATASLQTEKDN
An outline of the steps:
as §1

The target of a further test is ELF1 (Homo sapiens, UniProt P32519 1-619). An outline of the steps: as §1
ELF1, sequence (P32519 whole entry): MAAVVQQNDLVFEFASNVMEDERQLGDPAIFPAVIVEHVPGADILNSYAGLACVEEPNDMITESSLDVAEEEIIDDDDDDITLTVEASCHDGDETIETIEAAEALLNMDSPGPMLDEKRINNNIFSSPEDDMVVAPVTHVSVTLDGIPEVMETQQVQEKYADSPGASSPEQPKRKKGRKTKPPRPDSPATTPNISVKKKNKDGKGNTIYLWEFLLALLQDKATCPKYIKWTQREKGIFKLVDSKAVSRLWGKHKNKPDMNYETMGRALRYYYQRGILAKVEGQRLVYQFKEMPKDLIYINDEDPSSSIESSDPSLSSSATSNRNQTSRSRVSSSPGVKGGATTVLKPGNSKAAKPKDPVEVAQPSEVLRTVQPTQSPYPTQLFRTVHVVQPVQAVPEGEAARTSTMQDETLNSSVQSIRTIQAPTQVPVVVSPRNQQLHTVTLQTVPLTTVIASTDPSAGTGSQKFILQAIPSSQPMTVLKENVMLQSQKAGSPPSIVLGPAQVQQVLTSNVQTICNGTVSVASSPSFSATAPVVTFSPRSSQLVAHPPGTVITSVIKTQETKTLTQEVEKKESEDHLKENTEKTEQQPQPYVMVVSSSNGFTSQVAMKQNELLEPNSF
In the next test the target is T4, EHF (Homo sapiens, UniProt Q9NZC4 1-300).
T4 sequence: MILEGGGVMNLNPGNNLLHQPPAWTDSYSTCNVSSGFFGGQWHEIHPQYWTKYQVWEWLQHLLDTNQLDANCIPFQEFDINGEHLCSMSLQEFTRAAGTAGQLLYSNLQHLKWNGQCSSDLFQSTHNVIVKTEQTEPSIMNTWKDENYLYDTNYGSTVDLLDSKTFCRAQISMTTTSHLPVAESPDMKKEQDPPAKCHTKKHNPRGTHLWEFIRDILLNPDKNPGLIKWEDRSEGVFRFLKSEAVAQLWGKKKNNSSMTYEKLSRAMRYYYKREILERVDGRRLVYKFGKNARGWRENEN
The method, boiled down: as §1

The next test addresses SPI1 (Homo sapiens, UniProt P17947 1-270). The method, boiled down:
as §1

Another test addresses T5, SPIC (Homo sapiens, UniProt Q8N5J4 1-248).
T5 sequence: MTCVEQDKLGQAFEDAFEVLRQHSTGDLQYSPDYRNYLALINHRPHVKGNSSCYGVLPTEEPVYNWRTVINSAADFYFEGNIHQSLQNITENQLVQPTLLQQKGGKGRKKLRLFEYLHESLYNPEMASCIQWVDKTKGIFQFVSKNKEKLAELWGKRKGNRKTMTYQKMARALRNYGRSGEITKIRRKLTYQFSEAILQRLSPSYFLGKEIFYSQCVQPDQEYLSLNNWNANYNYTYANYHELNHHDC
The method, boiled down:
as §1

For a further test, the target named is ELF4 (Homo sapiens, UniProt Q99607 1-663). The method, boiled down:
as §1

Another test concerns the target T6, ELK4 (Homo sapiens, UniProt P28324-2 1-405).
T6 sequence: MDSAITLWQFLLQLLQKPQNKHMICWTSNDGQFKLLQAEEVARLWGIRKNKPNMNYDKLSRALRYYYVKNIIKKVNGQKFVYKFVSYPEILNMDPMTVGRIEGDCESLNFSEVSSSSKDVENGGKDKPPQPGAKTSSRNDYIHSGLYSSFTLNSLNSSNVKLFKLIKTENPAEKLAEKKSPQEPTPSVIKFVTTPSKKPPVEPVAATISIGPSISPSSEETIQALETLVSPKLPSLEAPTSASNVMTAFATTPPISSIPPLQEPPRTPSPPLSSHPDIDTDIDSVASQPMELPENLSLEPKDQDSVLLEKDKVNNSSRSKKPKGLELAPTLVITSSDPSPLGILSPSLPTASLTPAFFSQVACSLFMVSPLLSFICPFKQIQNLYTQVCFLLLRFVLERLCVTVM
An outline of the steps: as §1

The target in a further test is T7, ETV2 (Homo sapiens, UniProt O00321 1-342).
T7 sequence: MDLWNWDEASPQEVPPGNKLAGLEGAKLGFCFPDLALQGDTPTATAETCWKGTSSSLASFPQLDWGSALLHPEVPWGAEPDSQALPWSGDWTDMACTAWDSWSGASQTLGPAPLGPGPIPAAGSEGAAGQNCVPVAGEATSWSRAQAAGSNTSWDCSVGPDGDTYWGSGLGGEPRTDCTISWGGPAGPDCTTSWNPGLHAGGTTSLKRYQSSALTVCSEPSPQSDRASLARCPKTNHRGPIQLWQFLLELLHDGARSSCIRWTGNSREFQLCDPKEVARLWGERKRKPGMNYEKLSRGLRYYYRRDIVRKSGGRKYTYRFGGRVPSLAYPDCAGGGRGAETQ
An outline of the steps:
as §1

For a further test, the target named is T8, ELF3 (Homo sapiens, UniProt P78545 1-371).
T8 sequence: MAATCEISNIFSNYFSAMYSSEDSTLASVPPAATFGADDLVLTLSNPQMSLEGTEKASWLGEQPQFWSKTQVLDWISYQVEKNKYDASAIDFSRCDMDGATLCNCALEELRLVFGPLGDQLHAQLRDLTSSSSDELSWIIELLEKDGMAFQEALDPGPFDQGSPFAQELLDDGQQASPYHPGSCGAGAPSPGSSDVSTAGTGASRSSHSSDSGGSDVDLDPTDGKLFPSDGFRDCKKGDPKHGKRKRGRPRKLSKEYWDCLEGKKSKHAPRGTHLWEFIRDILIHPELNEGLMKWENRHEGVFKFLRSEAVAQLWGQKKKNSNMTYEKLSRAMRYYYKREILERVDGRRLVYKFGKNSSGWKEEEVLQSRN
The method, boiled down: as §1

For the next test, the target named is CRX (Homo sapiens, UniProt O43186 1-299). An outline of the steps:
as §1

The next test has as its target ETV1 (Homo sapiens, UniProt P50549 1-477). The method, boiled down: as §1
The target of another test is T9, ETS2 (Homo sapiens, UniProt P15036 1-469).
T9 sequence: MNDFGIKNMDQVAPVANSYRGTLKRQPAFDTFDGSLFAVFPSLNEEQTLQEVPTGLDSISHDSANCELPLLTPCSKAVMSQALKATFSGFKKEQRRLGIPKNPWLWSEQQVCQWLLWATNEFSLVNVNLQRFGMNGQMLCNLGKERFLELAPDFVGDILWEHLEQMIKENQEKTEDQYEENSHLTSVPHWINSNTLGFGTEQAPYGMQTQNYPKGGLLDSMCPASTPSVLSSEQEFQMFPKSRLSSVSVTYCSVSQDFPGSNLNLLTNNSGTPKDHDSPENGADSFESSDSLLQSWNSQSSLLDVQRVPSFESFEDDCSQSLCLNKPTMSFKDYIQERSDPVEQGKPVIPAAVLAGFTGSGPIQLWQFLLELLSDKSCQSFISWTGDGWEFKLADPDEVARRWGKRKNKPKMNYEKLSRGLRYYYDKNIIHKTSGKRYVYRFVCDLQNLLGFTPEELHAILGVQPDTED
An outline of the steps:
as §1

Another test deals with T10, ETV7 (Homo sapiens, UniProt Q9Y603 1-341).
T10 sequence: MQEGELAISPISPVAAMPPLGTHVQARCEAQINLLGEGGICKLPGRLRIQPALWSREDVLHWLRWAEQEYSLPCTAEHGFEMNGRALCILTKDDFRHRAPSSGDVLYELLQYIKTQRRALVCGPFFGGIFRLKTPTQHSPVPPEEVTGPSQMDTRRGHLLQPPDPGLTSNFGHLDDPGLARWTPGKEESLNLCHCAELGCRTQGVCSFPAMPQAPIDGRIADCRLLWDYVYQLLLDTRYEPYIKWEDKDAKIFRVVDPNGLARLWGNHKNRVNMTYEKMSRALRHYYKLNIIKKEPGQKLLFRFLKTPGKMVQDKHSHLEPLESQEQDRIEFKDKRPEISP
The method, boiled down:
as §1

The next test concerns the target T11, ETV3 (Homo sapiens, UniProt P41162-2 1-143).
T11 sequence: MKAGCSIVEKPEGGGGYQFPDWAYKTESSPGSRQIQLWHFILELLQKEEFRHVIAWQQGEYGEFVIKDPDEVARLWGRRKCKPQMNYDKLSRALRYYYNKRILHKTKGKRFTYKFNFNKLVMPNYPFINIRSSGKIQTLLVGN
An outline of the steps:
as §1

CRX, sequence (O43186 whole entry): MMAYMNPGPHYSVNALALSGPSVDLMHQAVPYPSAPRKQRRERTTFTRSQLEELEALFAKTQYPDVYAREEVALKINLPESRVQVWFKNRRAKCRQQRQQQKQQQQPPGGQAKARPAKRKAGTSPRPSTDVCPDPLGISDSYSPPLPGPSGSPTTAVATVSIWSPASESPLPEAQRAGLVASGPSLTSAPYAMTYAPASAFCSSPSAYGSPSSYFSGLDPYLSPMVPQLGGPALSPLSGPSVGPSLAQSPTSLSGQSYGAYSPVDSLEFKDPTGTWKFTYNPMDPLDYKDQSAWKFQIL
ETV1, sequence (P50549 whole entry): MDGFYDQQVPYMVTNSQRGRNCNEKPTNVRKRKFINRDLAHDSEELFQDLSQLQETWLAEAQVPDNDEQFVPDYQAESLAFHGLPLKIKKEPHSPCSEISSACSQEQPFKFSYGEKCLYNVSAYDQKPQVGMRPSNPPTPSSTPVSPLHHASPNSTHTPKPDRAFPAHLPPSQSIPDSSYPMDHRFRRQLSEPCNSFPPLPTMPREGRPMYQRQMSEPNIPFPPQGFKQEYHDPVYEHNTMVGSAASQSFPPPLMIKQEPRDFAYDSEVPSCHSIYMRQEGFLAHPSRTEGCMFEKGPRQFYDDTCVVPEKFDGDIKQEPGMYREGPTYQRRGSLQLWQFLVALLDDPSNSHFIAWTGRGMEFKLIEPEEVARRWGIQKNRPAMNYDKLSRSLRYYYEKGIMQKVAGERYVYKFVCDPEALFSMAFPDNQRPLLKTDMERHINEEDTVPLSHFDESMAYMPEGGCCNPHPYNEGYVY
ELF4, sequence (Q99607 whole entry): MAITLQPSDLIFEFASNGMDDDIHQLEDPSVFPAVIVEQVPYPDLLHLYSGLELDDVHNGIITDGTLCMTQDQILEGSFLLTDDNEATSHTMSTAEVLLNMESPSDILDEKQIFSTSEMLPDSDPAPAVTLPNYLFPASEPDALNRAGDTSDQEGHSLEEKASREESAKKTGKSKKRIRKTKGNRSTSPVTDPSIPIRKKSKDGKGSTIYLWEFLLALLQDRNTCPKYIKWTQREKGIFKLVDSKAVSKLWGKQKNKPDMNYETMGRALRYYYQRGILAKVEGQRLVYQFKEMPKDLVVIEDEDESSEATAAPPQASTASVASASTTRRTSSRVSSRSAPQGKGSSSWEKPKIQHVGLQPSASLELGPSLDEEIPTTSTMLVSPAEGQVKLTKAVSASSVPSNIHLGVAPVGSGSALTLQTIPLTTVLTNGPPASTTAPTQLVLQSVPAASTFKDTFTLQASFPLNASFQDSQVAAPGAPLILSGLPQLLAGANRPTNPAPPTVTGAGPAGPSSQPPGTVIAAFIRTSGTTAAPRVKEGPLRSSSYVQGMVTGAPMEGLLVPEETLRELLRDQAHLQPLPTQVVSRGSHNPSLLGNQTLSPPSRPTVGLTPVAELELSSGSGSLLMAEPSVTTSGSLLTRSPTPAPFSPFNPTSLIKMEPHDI

For AGCTGA, the binding signal in the test with FLI1 is 1.02 fold enrichment (6-mer frequency, TF over GST control); with ELK1, 1.07 fold enrichment (6-mer frequency, TF over GST control); in the test with GABPA, 1.01 fold enrichment (6-mer frequency, TF over GST control); in the test with ELF1 it was 1.1 fold enrichment (6-mer frequency, TF over GST control); in the test with EHF, 1.11 fold enrichment (6-mer frequency, TF over GST control); with SPI1 it was 1.01 fold enrichment (6-mer frequency, TF over GST control). Further, the binding signal in the test with SPIC is 1.14 fold enrichment (6-mer frequency, TF over GST control); with ELF4, 1.01 fold enrichment (6-mer frequency, TF over GST control); in the test with ELK4, 1.02 fold enrichment (6-mer frequency, TF over GST control); with ETV2, 1.08 fold enrichment (6-mer frequency, TF over GST control); with ELF3, 1.14 fold enrichment (6-mer frequency, TF over GST control); with CRX, 1.11 fold enrichment (6-mer frequency, TF over GST control). Besides, the binding signal was 1.08 fold enrichment (6-mer frequency, TF over GST control) with ETV1; 1.04 fold enrichment (6-mer frequency, TF over GST control) in the test with ETS2; 1.09 fold enrichment (6-mer frequency, TF over GST control) with ETV7; 1.05 fold enrichment (6-mer frequency, TF over GST control) with ETV3.
